Experimental findings from PubChem BioAssay (NCI) are described below.

SMILES strings stand for the structures. Compounds without any hit were thinned out: in the full panel of roughly 83,000, 20% have a hit.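 In brief: 96-well plates, 48 h treatment, single concentration, percent growth endpoint.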 Values without a mark were called inactive. Active and inactive are the calls of the source. The calls were made as follows: active = growth percent below 10; inactive = the rest.

Some test systems named below: NCI-H23 lung; NCI-H226 lung; NCI-H322M lung; HOP-62 NSCLC; NCI-H460 lung; HOP-92 NSCLC; NCI-H522 lung; A549/ATCC NSCLC; 786-0 renal; COLO 205 colon; DU-145 prostate; K-562 leukemia; MALME-3M melanoma; MDA-MB-231 breast; RXF 393 renal; SF-268 CNS; SF-295 CNS; SF-539 CNS; UACC-257 melanoma; M14 melanoma.
What all share (experiment): NCI-60 one-dose screen, 48 h (100 = growth as untreated, 0 = no growth, -100 = all killed)
Common to all, as to conditions: 10 µM unless noted

As for `COc1cc2c(c(OC)c1OC)CCC(c1cccc(NC(=O)c3ccc(Br)cc3)c1)O2` (stereo not given), the growth was 80.1% in the assay with NCI-H23 lung; 72.4% with NCI-H226 lung; 75.1% in the assay on NCI-H322M lung; 87.2% in the assay on HOP-62 NSCLC; 93.5% with NCI-H460 lung; 58.5% in the assay on HOP-92 NSCLC. The growth was 74.6% in the assay on NCI-H522 lung; 67.4% in the assay on A549/ATCC NSCLC; 97.1% in the assay with 786-0 renal; 85.8% in the assay with COLO 205 colon; 87.9% with DU-145 prostate; 49.7% in the assay with K-562 leukemia. The growth is 80.4% with MALME-3M melanoma; 82.6% in the assay with MDA-MB-231 breast; 89% with RXF 393 renal; 78.6% in the assay on SF-268 CNS; 66.9% in the assay with SF-295 CNS; 97.3% in the assay with SF-539 CNS. The growth is 69.6% in the assay on UACC-257 melanoma and 81.3% in the assay with M14 melanoma.
For the compound `Nc1cnc(C(=O)NNc2nc3cc(F)ccc3n3cccc23)cn1`, the growth was 44% with NCI-H23 lung; 49.5% in the assay with NCI-H226 lung; 26.3% with NCI-H322M lung; 33% in the assay with HOP-62 NSCLC; 7.9% (active) with NCI-H460 lung; 64.2% in the assay with HOP-92 NSCLC. Also, the growth in the assay on NCI-H522 lung was 16.7%; in the assay with A549/ATCC NSCLC, 38.8%; with 786-0 renal, 37.7%; in the assay on COLO 205 colon, 9.48% (active); in the assay with DU-145 prostate it was 37.8%; in the assay with K-562 leukemia it was 23.7%. The growth in the assay on MALME-3M melanoma was 59.9%; with MDA-MB-231 breast it was 35.9%; in the assay with RXF 393 renal, 70.6%; in the assay with SF-268 CNS it was 36%; with SF-295 CNS it was 12.7%; in the assay on SF-539 CNS it was 33.9%. The growth with UACC-257 melanoma is 50.9%; with M14 melanoma, 23.3%.
In the case of `COc1ccc(/C=C/C(=O)c2cc3c(N)c(C(=O)Nc4cccc5ccccc45)sc3nc2C)cc1`, the growth in the assay with NCI-H23 lung was 85.1%; in the assay on NCI-H226 lung it was 85%; in the assay with NCI-H322M lung, 95.8%; in the assay with HOP-62 NSCLC, 74.5%; in the assay with NCI-H460 lung, 75.9%; in the assay on HOP-92 NSCLC, 77.1%. Also, the growth is 26.1% in the assay with NCI-H522 lung; 68.7% with A549/ATCC NSCLC; 46.4% with 786-0 renal; 103% in the assay on COLO 205 colon; 84.5% in the assay with DU-145 prostate; 28.8% with K-562 leukemia. The growth in the assay with MALME-3M melanoma was 64.7%; in the assay on MDA-MB-231 breast, 93%; in the assay on RXF 393 renal, 63.4%; in the assay on SF-268 CNS, 74.5%; in the assay with SF-295 CNS, 54.4%; in the assay on SF-539 CNS, 76.9%. Further, the growth is 65.2% with UACC-257 melanoma and 60% in the assay with M14 melanoma.
In the case of `COc1ccc(F)cc1/C=C/C(=O)/C=C(/C=C/c1cc(F)ccc1OC)OB(F)F`, the growth in the assay with NCI-H23 lung was 35.2%; in the assay with NCI-H226 lung it was 97.9%; in the assay on NCI-H322M lung, 103%; in the assay on HOP-62 NSCLC, 86.1%; with NCI-H460 lung, 75.2%; in the assay with HOP-92 NSCLC, 56.1%. The growth in the assay with NCI-H522 lung was -20.7% (active); in the assay on A549/ATCC NSCLC it was 71.7%; with 786-0 renal it was 19.4%; in the assay with COLO 205 colon, 10.8%; in the assay on DU-145 prostate, 37.9%; in the assay on K-562 leukemia, 7.73% (active). Also, the growth with MALME-3M melanoma is 5.69% (active); in the assay on MDA-MB-231 breast it was 32.5%; with RXF 393 renal, 18%; with SF-268 CNS it was 80.2%; in the assay with SF-295 CNS it was 93.8%; in the assay with SF-539 CNS, 61.1%. Also, the growth is 48.8% in the assay with UACC-257 melanoma and 9.74% (active) in the assay with M14 melanoma.
With `COc1ccc(CN2c3ccccc3Sc3ccccc32)cc1F`, the growth in the assay on NCI-H23 lung is 30.7%; in the assay on NCI-H226 lung it was 45.6%; in the assay with NCI-H322M lung it was 43%; in the assay on HOP-62 NSCLC it was 20.4%; in the assay with NCI-H460 lung, 5.41% (active); with HOP-92 NSCLC, 50.4%. Besides, the growth in the assay on NCI-H522 lung was 4.53% (active); with A549/ATCC NSCLC, 21.9%; in the assay with 786-0 renal, 22.5%; in the assay on COLO 205 colon, -32.9% (active); in the assay with DU-145 prostate it was 14.1%; in the assay with K-562 leukemia it was 11%. Besides, the growth is 32.6% with MALME-3M melanoma; 24.1% in the assay on MDA-MB-231 breast; 7.16% (active) in the assay with RXF 393 renal; 38.8% with SF-268 CNS; 12.4% with SF-295 CNS; -6.34% (active) in the assay on SF-539 CNS. Further, the growth with UACC-257 melanoma was 54.8%; in the assay with M14 melanoma it was -3.27% (active).
Regarding `CCO/C=N/C1=C(C#N)C(c2ccc(Cl)cc2)c2sc3c(F)cccc3c2O1` (stereo not given), the growth with NCI-H23 lung is 76.2%; in the assay on NCI-H226 lung, 88.6%; with NCI-H322M lung it was 92.3%; with HOP-62 NSCLC, 58.4%; in the assay on NCI-H460 lung, 25.6%; with HOP-92 NSCLC, 77.1%. For the same compound, the growth with NCI-H522 lung is -6.96% (active); in the assay with A549/ATCC NSCLC it was 53.4%; in the assay on 786-0 renal, 71.5%; with COLO 205 colon it was 95.7%; in the assay on DU-145 prostate it was 88.2%; with K-562 leukemia it was 24.6%. In addition, the growth in the assay on MALME-3M melanoma is 71.3%; in the assay on MDA-MB-231 breast it was 71.3%; in the assay with RXF 393 renal it was 76.9%; in the assay with SF-268 CNS it was 68.5%; in the assay on SF-295 CNS, 52.8%; in the assay on SF-539 CNS it was 81.6%. For the same compound, the growth with UACC-257 melanoma was 89%; with M14 melanoma, 46.1%.
As to `Cc1cn(-c2cc(NC(=O)c3cccc(C#Cc4cccc5[nH]nc(N)c45)c3)cc(C(F)(F)F)c2)cn1`, the growth was 37.1% in the assay on NCI-H23 lung; 22.1% in the assay with NCI-H226 lung; 66% in the assay on NCI-H322M lung; 55.5% in the assay with HOP-62 NSCLC; 30.5% in the assay on NCI-H460 lung; -16.6% (active) in the assay with HOP-92 NSCLC. The growth in the assay on NCI-H522 lung was 39.9%; in the assay on A549/ATCC NSCLC, 45.4%; in the assay with 786-0 renal it was 26.5%; in the assay on COLO 205 colon it was 18.6%; in the assay with DU-145 prostate, 57.6%; in the assay with K-562 leukemia it was 3.17% (active). Further, the growth was 12.4% with MALME-3M melanoma; 16.9% in the assay with MDA-MB-231 breast; -6.88% (active) in the assay with RXF 393 renal; 53.2% in the assay with SF-268 CNS; 27.5% in the assay on SF-295 CNS; 6.24% (active) in the assay with SF-539 CNS. For the same compound, the growth with UACC-257 melanoma is 41.4%; with M14 melanoma, 7.33% (active).
